PubChem BioAssay (NCATS)
Several values for one entry are separate records, joined by “and”; a condition that tells them apart may be missing. Equal entries are not always repeated. Inconclusive results are not listed. Where a call stands in place of a potency, no number is given. Activity calls are given as the source filed them. Calls come from the whole dose curve; as a rule, active = well fitted curve in the direction sought with a large enough effect; inconclusive = small, poorly fitted or top-dose-only effect, or another doubt; inactive = no such curve, though single readings can be large; an effect the other way counts as inactive or inconclusive.

Assay: qHTS of pediatric cancer cell lines to identify multiple opportunities for drug repurposing: Confirmatory screen for SJ-GBM2 cells (AID 1347116); note: nearly all actives have a fitted effect of over 60% in size
Conditions: SJ-GBM2 glioblastoma cells, viability; series mostly up to 45.9 µM
How it was run: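 Viability measured as metabolically active cells via CellTiter-Glo luminescence following 48 hours of compound exposure, 11-point dilutions in confirmatory testing. 500-1,000 cells/well plated 5 hours before dosing; controls were DMSO and 2.3 µM bortezomib.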
Potency is the fitted concentration of half-maximal effect.

Row | Structure (SMILES) | Potency
1 | CN(C)c1ccc2nc3ccc(=[N+](C)C)cc-3sc2c1 | 1470 nM (active)
2 | Cc1ccc(NC(=O)c2ccc(CN3CCN(C)CC3)cc2)cc1Nc1nccc(-c2cccnc2)n1 | inactive
3 | Nc1ccn([C@@H]2O[C@H](CO)[C@@H](O)C2O)c(=O)n1 (stereo partly specified) | inactive
4 | CN(C)c1ccc(O)c2c1C[C@H]1C[C@H]3[C@H](N(C)C)C(=O)C(C(N)=O)=C(O)[C@@]3(O)C(=O)C1=C2O | inactive
5 | O=C(NCC1CCCCN1)c1cc(OCC(F)(F)F)ccc1OCC(F)(F)F (stereo unspecified) | inactive
6 | Clc1ccc(C(Cn2ccnc2)OCc2ccsc2Cl)c(Cl)c1 (stereo unspecified) | inactive
7 | CCCCc1ccc2nc(NC(=O)OC)[nH]c2c1 | 3290 nM (active)
8 | Clc1ccc(C(Cn2ccnc2)OCc2ccc(Sc3ccccc3)cc2)c(Cl)c1 (stereo unspecified) | inactive
9 | Oc1ccc(-c2nc(-c3ccc(F)cc3)c(-c3ccncc3)[nH]2)cc1 | 2330 nM (active)
10 | CCCOc1ccc2nc(NC(=O)OC)[nH]c2c1 | 1470 nM (active)
11 | Cc1nc(Nc2ncc(C(=O)Nc3c(C)cccc3Cl)s2)cc(N2CCN(CCO)CC2)n1 | inactive
12 | C[C@]12CCC(=O)C=C1CC[C@@H]1[C@H]2[C@@H](O)C[C@@]2(C)[C@H]1CC[C@]2(O)C(=O)CO | inactive
13 | Nc1ncn([C@H]2C[C@H](O)[C@@H](CO)O2)c(=O)n1 | inactive
14 | CCN(CC)C(=S)SSC(=S)N(CC)CC | 1310 nM (active)
15 | O=C1c2c(O)cc(O)cc2OC(c2ccc(O)c(O)c2)C1O (stereo unspecified) | inactive
16 | CCN(CC)CCOc1ccc(Nc2ncc3cc(-c4c(Cl)cccc4Cl)c(=O)n(C)c3n2)cc1 | 2330 nM (active)
17 | Cc1cc(C2CCCCC2)n(O)c(=O)c1 | inactive
18 | CC[C@]1(O)C[C@H]2CN(CCc3c([nH]c4ccccc34)[C@@](C(=O)OC)(c3cc4c(cc3OC)N(C=O)[C@H]3[C@@](O)(C(=O)OC)[C@H](OC(C)=O)[C@]5(CC)C=CCN6CC[C@]43[C@@H]65)C2)C1 | 185 nM (active)
19 | Nc1nc(OCc2ccccc2)c2[nH]cnc2n1 | inactive
20 | CCOc1cc(CC(=O)N[C@@H](CC(C)C)c2ccccc2N2CCCCC2)ccc1C(=O)O | inactive
21 | Cc1c(C(=O)NN2CCCCC2)nn(-c2ccc(Cl)cc2Cl)c1-c1ccc(Cl)cc1 | inactive
22 | CC(C)C[C@H](NC(=O)[C@H](Cc1ccccc1)NC(=O)c1cnccn1)B(O)O | 32.9 nM (active)
23 | COc1cc(C(C)=O)ccc1OCCCN1CCC(c2noc3cc(F)ccc23)CC1 | inactive

Assay: qHTS of pediatric cancer cell lines to identify multiple opportunities for drug repurposing: Confirmatory screen for BT-37 cells (AID 1347117); note: nearly all actives have a fitted effect of over 55% in size
Conditions: BT-37 pediatric cancer cells, viability; series mostly up to 45.9 µM
How it was run: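 Cells (500-1,000/well) in growth media were settled 5 h at 37 degrees C, then given compounds for 48 h. Viability was read as CellTiter-Glo luminescence. Primary runs used MIPE at 11 points (0.78 nM-46 µM) and NPC at 8 points (0.59 nM-46 µM); follow-ups used 11 points.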

Row | Structure (SMILES) | Potency
24 | Cc1ccc(Nc2nccc(N(C)c3ccc4c(C)n(C)nc4c3)n2)cc1S(N)(=O)=O | inactive
25 | CN(C)c1ccc2nc3ccc(=[N+](C)C)cc-3sc2c1 | 928 nM (active)
26 | CC1(C)C(=O)N(CCN2CCC(C(=O)c3ccc(F)cc3)CC2)c2ccccc21 | inactive
27 | CN(C)c1ccc(O)c2c1C[C@H]1C[C@H]3[C@H](N(C)C)C(=O)C(C(N)=O)=C(O)[C@@]3(O)C(=O)C1=C2O | inactive
28 | Clc1ccc(C(Cn2ccnc2)OCc2ccsc2Cl)c(Cl)c1 (stereo unspecified) | 7370 nM (active)
29 | C=C(c1ccc(C(=O)O)cc1)c1cc2c(cc1C)C(C)(C)CCC2(C)C | inactive
30 | CCCCc1ccc2nc(NC(=O)OC)[nH]c2c1 | 414 nM (active)
31 | Clc1ccc(C(Cn2ccnc2)OCc2ccc(Sc3ccccc3)cc2)c(Cl)c1 (stereo unspecified) | 26100 nM (active)
32 | Oc1ccc(-c2nc(-c3ccc(F)cc3)c(-c3ccncc3)[nH]2)cc1 | 737 nM (active)
33 | CCCOc1ccc2nc(NC(=O)OC)[nH]c2c1 | 1310 nM (active)
34 | CCc1nc(N)nc(N)c1-c1ccc(Cl)cc1 | 5220 nM (active)
35 | CCN(CC)C(=S)SSC(=S)N(CC)CC | 414 nM (active)
36 | c1cnc2cc3c(cc2n1)C1CNCC3C1 | inactive
37 | O=C1c2c(O)cc(O)cc2OC(c2ccc(O)c(O)c2)C1O (stereo unspecified) | inactive
38 | CCN(CC)CCOc1ccc(Nc2ncc3cc(-c4c(Cl)cccc4Cl)c(=O)n(C)c3n2)cc1 | 4650 nM (active)
39 | Cc1cc(C2CCCCC2)n(O)c(=O)c1 | 2330 nM (active)
40 | CC[C@]1(O)C[C@H]2CN(CCc3c([nH]c4ccccc34)[C@@](C(=O)OC)(c3cc4c(cc3OC)N(C=O)[C@H]3[C@@](O)(C(=O)OC)[C@H](OC(C)=O)[C@]5(CC)C=CCN6CC[C@]43[C@@H]65)C2)C1 | 14.7 nM (active) and 131 nM (active)
41 | CCN(CCO)CCCC(C)Nc1ccnc2cc(Cl)ccc12 (stereo unspecified) | inactive
42 | O=C(CCc1ccc(O)cc1)c1c(O)cc(O)cc1O | inactive
43 | CCOc1cc(CC(=O)N[C@@H](CC(C)C)c2ccccc2N2CCCCC2)ccc1C(=O)O | inactive
44 | CC(C)C[C@H](NC(=O)[C@H](Cc1ccccc1)NC(=O)c1cnccn1)B(O)O | 46.5 nM (active)
45 | Nc1nc(Cl)nc2c1ncn2[C@H]1C[C@H](O)[C@@H](CO)O1 | 208 nM (active)
46 | CC(S)C(=O)NCC(=O)O (stereo unspecified) | inactive
